# Results: PubChem BioAssay (NCATS)
# Records with an inconclusive call do not appear. A number with no mark means an inactive call. Active and inactive are the calls of the source. Calls follow the shape of the full dose curve.
# Assay: Cytotoxicity counterscreen for inhibitors of SARS-CoV-2 cell entry (AID 1645845); also: nearly all actives have a fitted effect of over 50% in size
# Details: cell viability (SARS-CoV-2 entry assay cells); series mostly up to 57.1 µM; activity change, negative = cytotoxicity: at the top concentration
# Method in brief: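 48 h compound treatment (after 1 h preincubation), HEK293-ACE2 cells, 37 C/5% CO2; ATP luminescence endpoint; normalized to cell wells and media blanks.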
# % is scaled to controls: 0 for no effect and ±100 for the full control effect; potency is read from the fitted curve at half-maximal effect.
SMILES,"activity change, negative = cytotoxicity",Potency,outcome
COc1ccc2nc3n[nH]c(C)c3c(NCCOCCO)c2c1,-10.7%,–,–
Cc1ccc(-c2nn(C(C)(C)CNC(=O)c3ccncc3)c3ncnc(N)c23)cc1,-7.22%,–,–
CNCCN(C)Cc1cn[nH]c1-c1ccc(OC2CC(OCCC3CCOCC3)C2)cc1 (stereo not given),-9.3%,–,–
CN(C)Cc1ccc(S(=O)(=O)n2ccc(/C=C/C(=O)NO)c2)cc1,–,31.6 µM (active),–
Cc1ccc(NC(=O)c2ccc(CN3CCNCC3)cc2)cc1Nc1nccc(-c2cccnc2)n1,–,25.1 µM (active),–
Nc1cc(C(F)(F)F)c(-c2nc(N3CCOCC3)nc(N3CCOCC3)n2)cn1,–,10 µM (active),–
Cc1noc(C)c1-c1ccc(-c2cc(C(N)=O)c(NC(N)=O)s2)c(O[C@H]2CCNC2)c1,-21.4%,–,–
O=C(Cc1ccccc1)Nc1nnc(CCSCCc2nnc(NC(=O)Cc3ccccc3)s2)s1,4.89%,–,–
CC(C)C[C@H](CO)Nc1nc(S[C@@H](C)c2ccccc2)nc2nc(N)sc12,–,31.6 µM (active),–
CC1(C)CCC2(CC1)N[C@@H](C(=O)N[C@@H]1CC[C@@H](C(N)=O)OC1)[C@H](c1ccnc(Cl)c1F)[C@]21C(=O)Nc2cc(Cl)ccc21,–,–,inactive [at 37.9 µM]
O=C1OC(COc2ccccc2[N+](=O)[O-])CC1Cc1ccccc1 (stereo not given),–,–,inactive
CO[C@H]1C[C@@H]2CC[C@@H](C)[C@@](O)(O2)C(=O)C(=O)N2CCCC[C@H]2C(=O)O[C@H]([C@H](C)C[C@@H]2CC[C@@H](OP(C)(C)=O)[C@H](OC)C2)CC(=O)[C@H](C)/C=C(\C)[C@@H](O)[C@@H](OC)C(=O)[C@H](C)C[C@H](C)/C=C/C=C/C=C/1C,-27.2%,–,–
Cc1ccc(NC(=O)Nc2cc(C(F)(F)F)ccc2F)cc1Nc1ccc2c(c1)NC(=O)/C2=C\c1ccc[nH]1,-5.4%,–,–
O=C(C1CC1)N1CC[C@@H](Cc2n[nH]c(=O)n2-c2ccc(-c3ccc4occc4c3)cc2)C1,–,4.47 µM (active),–
O=C(Nc1ccc2[nH]nc(-c3ccncc3)c2c1)[C@@H]1CCN(CC(=O)N2CCN(c3ccc(-c4ncccn4)cc3)CC2)C1,1.16%,–,–
COc1cc(N2CCC(N)CC2)ccc1Nc1ncc(Cl)c(-c2c[nH]c3ccccc23)n1,–,31.6 µM (active),–
CCN1C(=O)CNc2ncc(-c3ccc(-c4ncn[nH]4)nc3C)nc21,–,22.4 µM (active),–
CN(CCOc1ccc(-c2ccc3c(c2)OCO3)cc1C(C)(C)C)CC(=O)O,2.26%,–,–
C[C@@H](Nc1ncnc2[nH]c(-c3ccc(O)cc3)cc12)c1ccccc1,3.13%,–,–
O=C(C(c1ccccc1)c1ccccc1)N1CCN(CC(O)COc2cccc3ncccc23)CC1 (stereo not given),-23.9%,–,–

SMILES,"activity change, negative = cytotoxicity",Potency,outcome
C[C@@H]1CC(=O)Nc2cccc(-c3ccc4c(c3)c(-c3cnn(C)c3)nn4C)c2N1,2.23%,–,–
O=C(/C=C/c1ccc2ccc(C(F)(F)F)cc2n1)c1ccncc1,–,–,inactive
COc1cc(N2CCN(C)CC2)ccc1Nc1ncc2c(n1)N(C)c1ccccc1C(=O)N2C,-4.56%,–,–
CSC[C@H]1CN(Cc2c[nH]c3c(N)ncnc23)C[C@@H]1O,-5.66%,–,–
O=C(Cc1cccc(OC(F)(F)F)c1)Nc1ccc(CCCCc2nnc(NC(=O)Cc3ccccn3)s2)nn1,1.82%,–,–
COc1cc(C(=O)O)ccc1NC(=O)[C@@H]1N[C@@H](CC(C)(C)C)[C@](C#N)(c2ccc(Cl)cc2F)[C@H]1c1cccc(Cl)c1F,–,–,inactive
C[C@H](Nc1ncnc2nc[nH]c12)c1cc2cccc(Cl)c2c(=O)n1-c1ccccc1,2.56%,–,–
Cc1c(NC(=O)OCC2COCCN2)cn2ncnc(Nc3ccc4c(cnn4Cc4cccc(F)c4)c3)c12 (stereo not given),-19.4%,–,–
CC(Nc1ncnc2nc[nH]c12)c1cc2cccc(Cl)c2c(=O)n1-c1ccccc1 (stereo not given),-16.6%,–,–
O=C(CCl)Nc1cccc(NC2=NS(=O)(=O)c3ccccc32)c1,–,–,inactive
CN1CCN(c2nc(C3=C(c4c[nH]c5ccccc45)C(=O)NC3=O)c3ccccc3n2)CC1,–,–,inactive
Cn1nccc1Nc1nccc(-c2cc3c(s2)C(C)(C)N(CCN2CCOCC2)C3=O)n1,–,–,inactive
Cc1[nH]cnc1CN1CCN(C(=O)N[C@@H](CC(C)C)C(=O)O)[C@@H](Cc2ccccc2)C1=O,–,–,inactive
COC(=O)N[C@@H](C)CNc1nccc(-c2cn(C(C)C)nc2-c2cc(Cl)cc(NS(C)(=O)=O)c2F)n1,–,–,inactive
Nc1ncccc1-c1nc2ccc(-c3ccccc3)nc2n1-c1ccc(C2(N)CCC2)cc1,–,31.6 µM (active),–
CCC(C)CNCC(=O)N1CCc2sccc2C1c1cccc(C)n1 (stereo not given),0.183%,–,–
CCn1nc(C2CCN(C(=O)CCO)CC2)nc1-c1cnc(N)c(-c2nnc(C(C)(C)C)o2)n1,-10.2%,–,–
CNc1nc(-c2ccc3c(N)n[nH]c3c2)cc(N2C[C@@H](C(=O)NC3CCCCC3)CC[C@H]2C)n1,0.975%,–,–
O=C(NCc1cccc(O)c1)Nc1nc(-c2ccncc2)cs1,-15.4%,–,–
O=C(O)c1ccc(O)c2ncccc12,–,–,inactive
